Experimental data as given in PubChem BioAssay (NCATS).
Results filed as inconclusive are left out. Activity calls are given as the source filed them. The call rests on the fitted dose curve; in most records, active means well fitted inhibition curve with a large enough effect; inconclusive means small, poorly fitted or top-dose-only effect; inactive means flat fitted curve, though single readings scatter.

Legend:
Test in all cases: qHTS profiling for inhibitors of Plasmodium falciparum proliferation (AID 504749); further: nearly all actives have a fitted effect of over 60% in size
Conditions in all cases: P. falciparum in erythrocytes, SYBR Green DNA, 72 h; series mostly up to 28.7 µM
[1] = tested on: 7G8
Method in brief: (§1)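 P. falciparum-infected erythrocytes (0.3% parasitemia, 2.5% hematocrit final) were exposed to compounds for 72 h at 37 C in 5% CO2, then lysed with SYBR Green buffer overnight at room temperature; parasite DNA fluorescence was normalized to artemisinin and DMSO controls.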

[2] = tested on: AS120
Method in brief: as §1

[3] = tested on: ATS95
Method in brief: as §1

[4] = tested on: C2A
Method in brief: as §1

[5] = tested on: CP191
Method in brief: as §1

[6] = tested on: CP203
Method in brief: as §1

[7] = tested on: CP211
Method in brief: as §1

[8] = tested on: CP215
Method in brief: as §1

[9] = tested on: CP217
Method in brief: as §1

[10] = tested on: CP237
Method in brief: as §1

[11] = tested on: CP252
Method in brief: as §1

[12] = tested on: CP256
Method in brief: as §1

[13] = tested on: CP269
Method in brief: as §1

[14] = tested on: CP305
Method in brief: as §1

[15] = tested on: P93_24
Method in brief: as §1

[16] = tested on: PC15
Method in brief: as §1

[17] = tested on: PC26
Method in brief: as §1

[18] = tested on: PC49
Method in brief: as §1

[19] = tested on: TAB109
Method in brief: as §1

[20] = tested on: W2
Method in brief: as §1

Measured: Potency
Potency means the concentration at half of the fitted maximal effect.

C[C@@]12C(=O)OC(=O)[C@]1(C)[C@H]1CC[C@@H]2O1
active: [1] 2.82 µM | [2] 3.55 µM | [3] 3.98 µM | [4] 3.98 µM | [5] 1.58 µM | [6] 2.56 µM | [7] 5.1 µM | [8] 2.28 µM | [9] 2.51 µM | [10] 1.26 µM | [11] 3.98 µM | [12] 3.98 µM | [13] 2.56 µM | [14] 2.87 µM | [15] 3.98 µM | [16] 3.98 µM | [17] 2.87 µM | [18] 2.24 µM | [19] 2.82 µM | [20] 2.28 µM
